Data: PubChem BioAssay AID1159580 (chemical genetic matrix, 2015)
“And” between values parts separate entries of the source, which are not always exact repeats. Equal entries are not always repeated. About 2,000 (36%) of roughly 5,500 compounds were called active. Roughly 18% stayed inconclusive and do not appear here. No stated cut-off is given here; in the data, active means normalized growth mostly below about 0.91 (no sharp cut-off); inconclusive means no clear call, values can overlap the other calls; inactive means mostly above about 0.92. The list shows a part of the results.

Assay: chemical genetic growth profiling, strain panel (AID 1159580);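 further: tested at 20 µM; growth read once vehicle control cultures reached saturation at 30 °C; 1 = growth at the plate median or of vehicle wells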
Conditions: S. cerevisiae deletion strains, growth OD

Measured: normalized growth

Cc1cc(-c2ccccc2)nnc1NCCN1CCOCC1
inactive: locus YAL013W, strain DEP1, stronger effect = lower value 1 | locus YAL021C, strain ccr4, stronger effect = lower value 0.985 | locus YAL026C, strain drs2, stronger effect = lower value 0.991 | locus YAL030W, strain snc1, stronger effect = lower value 0.986 | locus YBL061C, strain skt5, stronger effect = lower value 0.991 | locus YBR009C, strain hhf1, stronger effect = lower value 0.989 | locus YBR021W, strain FUR4, stronger effect = lower value 0.999 | locus YBR023C, strain chs3, stronger effect = lower value 0.989 | locus YBR171W, strain sec66, stronger effect = lower value 0.977 | locus YBR229C, strain ROT2, stronger effect = lower value 1.01 | locus YBR231C, strain swc5, stronger effect = lower value 0.989 | locus YBR279W, strain paf1, stronger effect = lower value 0.986 | locus YCL011C, strain gbp2, stronger effect = lower value 0.983 | locus YCL016C, strain dcc1, stronger effect = lower value 0.984 | locus YCL029C, strain bik1, stronger effect = lower value 0.964 | locus YCL061C, strain MRC1, stronger effect = lower value 0.985 | locus YCL069W, strain vba3, stronger effect = lower value 0.988 | locus YCR088W, strain abp1, stronger effect = lower value 0.99 | locus YDL005C, strain med2, stronger effect = lower value 0.99 | locus YDL035C, strain GPR1, stronger effect = lower value 1.03 | locus YDL040C, strain nat1, stronger effect = lower value 0.992 | locus YDL074C, strain BRE1, stronger effect = lower value 0.986 | locus YDL101C, strain DUN1, stronger effect = lower value 0.995 | locus YDL134C, strain PPH21, stronger effect = lower value 1.01 | locus YDL185W, strain tfp1, stronger effect = lower value 0.941 | locus YDL192W, strain arf1, stronger effect = lower value 0.974 | locus YDR001C, strain nth1, stronger effect = lower value 0.99 | locus YDR069C, strain doa4, stronger effect = lower value 1 | locus YDR101C, strain arx1, stronger effect = lower value 0.977 | locus YDR137W, strain rgp1, stronger effect = lower value 0.991 | locus YDR150W, strain NUM1, stronger effect = lower value 0.992 | locus YDR159W, strain sac3, stronger effect = lower value 1.01 | locus YDR162C, strain NBP2, stronger effect = lower value 1.01 | locus YDR195W, strain ref2 0.974 | locus YDR297W, strain sur2, stronger effect = lower value 0.997 | locus YDR318W, strain mcm21, stronger effect = lower value 0.98 | locus YDR334W, strain swr1, stronger effect = lower value 0.983 | locus YDR335W, strain msn5, stronger effect = lower value 0.986 | locus YDR388W, stronger effect = lower value 0.986 | locus YDR392W, strain spt3, stronger effect = lower value 0.924 | locus YDR502C, strain sam2, stronger effect = lower value 1 | locus YEL003W, strain gim4, stronger effect = lower value 0.998 | locus YEL037C, strain rad23, stronger effect = lower value 0.994 | locus YEL061C, strain CIN8 (second series), stronger effect = lower value 0.991 | locus YEL061C, strain CIN8, stronger effect = lower value 0.997 | locus YER015W, strain faa2, stronger effect = lower value 0.997 | locus YER016W, strain bim1, stronger effect = lower value 1 | locus YER110C, stronger effect = lower value 0.982 | locus YER111C, strain swi4, stronger effect = lower value 0.985 | locus YER155C, strain BEM2 (second series), stronger effect = lower value 1 | locus YER155C, strain BEM2, stronger effect = lower value 1 | locus YER167W, strain BCK2, stronger effect = lower value 1 | locus YFR010W, strain ubp6, stronger effect = lower value 0.992 | locus YGL078C, strain dbp3, stronger effect = lower value 0.991 | locus YGL086W, strain mad1, stronger effect = lower value 1.01 | locus YGL167C, strain pmr1, stronger effect = lower value 0.991 | locus YGL173C, strain kem1, stronger effect = lower value 0.983 | locus YGL227W, strain vid30, stronger effect = lower value 0.987 | locus YGL240W, strain doc1, stronger effect = lower value 0.974 | locus YGL248W, strain PDE1, stronger effect = lower value 1.02 | locus YGL253W, strain hxk2, stronger effect = lower value 0.987 | locus YGR078C, strain PAC10, stronger effect = lower value 1 | locus YGR135W, strain pre9, stronger effect = lower value 0.993 | locus YGR229C, strain SMI1, stronger effect = lower value 1.03 | locus YGR252W, strain gcn5, stronger effect = lower value 1.13 | locus YHR013C, strain ard1, stronger effect = lower value 0.983 | locus YHR027C, strain rpn1, stronger effect = lower value 0.987 | locus YHR030C, strain SLT2, stronger effect = lower value 1 and 0.966 | locus YHR079C, strain IRE1 (second series), stronger effect = lower value 0.972 | locus YHR079C, strain IRE1, stronger effect = lower value 0.961 | locus YHR094C, strain hxt1, stronger effect = lower value 0.969 | locus YHR129C, strain ARP1, stronger effect = lower value 0.996 | locus YHR142W, strain chs7, stronger effect = lower value 0.981 | locus YHR200W, strain rpn10, stronger effect = lower value 0.97 | locus YIL066C, strain RNR3, stronger effect = lower value 1.01 | locus YIL073C, strain SPO22, stronger effect = lower value 0.953 | locus YIL125W, strain kgd1, stronger effect = lower value 0.977 | locus YIR030C, strain dcg1, stronger effect = lower value 0.979 | locus YJL092W, strain hpr5, stronger effect = lower value 0.988 | locus YJL095W, strain BCK1 (second series), stronger effect = lower value 0.99 | locus YJL095W, strain BCK1, stronger effect = lower value 0.976 and 0.961 | locus YJL115W, strain asf1, stronger effect = lower value 0.991 | locus YJL129C, strain trk1, stronger effect = lower value 0.968 | locus YJL134W, strain LCB3, stronger effect = lower value 1.01 | locus YJL154C, strain vps35, stronger effect = lower value 1 | locus YJL164C, strain tpk1, stronger effect = lower value 0.987 | locus YJL166W, strain qcr8, stronger effect = lower value 0.993 | locus YJL168C, strain set2, stronger effect = lower value 0.973 | locus YJL187C, strain SWE1 (second series), stronger effect = lower value 0.997 | locus YJL187C, strain SWE1, stronger effect = lower value 0.986 | locus YJR043C, strain POL32, stronger effect = lower value 0.99 | locus YJR066W, strain TOR1, stronger effect = lower value 0.918
